PubChem BioAssay AID1159580 (chemical genetic matrix, 2015)
Hit rate of the full screen: of about 5,500 compounds, about 2,000 (36%) were called active. Roughly 18% stayed inconclusive and do not appear here. No stated cut-off is given here; in the data, active means normalized growth mostly below about 0.91 (no sharp cut-off); inconclusive means no clear call, values can overlap the other calls; inactive means mostly above about 0.92. The list shows a part of the results.

Experiment: chemical genetic growth profiling, strain panel (AID 1159580);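 further: tested at 20 µM; growth read once vehicle control cultures reached saturation at 30 °C; 1 = growth at the plate median or of vehicle wells; lower values mean less growth of the strain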
Settings: S. cerevisiae deletion strains, growth OD
[1] = locus YDL101C, strain DUN1, active compounds read low
[2] = locus YHR030C, strain SLT2, active compounds read low

Measured: normalized growth

O=C(Oc1ccc(F)cc1)c1cccs1
inactive: locus YAL013W, strain DEP1, active compounds read low 1.01 | locus YBR229C, strain ROT2, active compounds read low 1.01 | [1] 1.03 | locus YDR150W, strain NUM1, active compounds read low 0.941 | locus YEL061C, strain CIN8, active compounds read low 1 | locus YGR078C, strain PAC10, active compounds read low 1.01 | [2] 0.987 | locus YHR087W, strain rtc3, active compounds read low 0.992 | locus YJR043C, strain POL32, active compounds read low 1.03 | locus YJR075W, strain HOC1, active compounds read low 0.986 | locus YLR039C, strain RIC1, active compounds read low 1.05 | locus YLR058C, strain SHM2 (second series), active compounds read low 0.995 | locus YLR085C, strain ARP6, active compounds read low 0.992 | locus YLR262C, strain YPT6, active compounds read low 0.967 | locus YML094W, strain GIM5, active compounds read low 0.989 | locus YMR219W, strain ESC1, active compounds read low 0.993 | locus YMR263W, strain SAP30, active compounds read low 0.966 | locus YNL153C, strain GIM3, active compounds read low 1.02 | locus YNL298W, strain CLA4 (second series), active compounds read low 1.03 | locus YNL322C, strain KRE1, active compounds read low 1 | locus YNR030W, strain Alg12, active compounds read low 1.02 | locus YPL055C, strain LGE1, active compounds read low 0.91 | locus YPL241C, strain CIN2, active compounds read low 1 | locus YPR135W, strain CTF4, active compounds read low 1.01

O=C(Oc1ccc(C2SCCS2)cc1)c1cccs1
inactive: locus YAR019C, strain CDC15, active compounds read low 1 | locus YBL105C, strain PKC1, active compounds read low 1.01 | locus YBR135W, strain CKS1, active compounds read low 0.997 | locus YBR136W, strain MEC1, active compounds read low 1.01 | locus YBR160W, strain CDC28, active compounds read low 1 | locus YDL017W, strain CDC7, active compounds read low 0.999 | locus YDL028C, strain MPS1, active compounds read low 0.993 | [1] 1.01 | locus YDL108W, strain KIN28, active compounds read low 0.996 | locus YDL132W, strain cdc53, active compounds read low 0.995 | locus YDL214C, strain PRR2, active compounds read low 0.775 | locus YDR052C, strain DBF4, active compounds read low 1.01 | locus YDR054C, strain cdc34, active compounds read low 1 | locus YDR226W, strain ADK1, active compounds read low 1 | locus YDR477W, strain SNF1, active compounds read low 0.818 | locus YER123W, strain YCK3, active compounds read low 0.812 | locus YER133W, strain GLC7, active compounds read low 0.834 | locus YFL009W, strain cdc4, active compounds read low 1 | locus YFL029C, strain CAK1, active compounds read low 1.02 | locus YFR003C, strain YPI1, active compounds read low 1.01 | locus YFR028C, strain CDC14, active compounds read low 0.988 | locus YGR040W, strain KSS1, active compounds read low 0.869 | locus YGR052W, strain FMP48, active compounds read low 0.821 | locus YGR092W, strain DBF2, active compounds read low 0.768 | locus YHR079C, strain IRE1, active compounds read low 0.678 | locus YHR082C, strain KSP1, active compounds read low 0.716 | locus YHR205W, strain SCH9, active compounds read low 0.936 | locus YIL147C, strain SLN1, active compounds read low 1 | locus YJL095W, strain BCK1, active compounds read low 0.572 | locus YJL128C, strain PBS2, active compounds read low 0.951 | locus YJL157C, strain FAR1, active compounds read low 0.716 | locus YJR016C, strain ILV3, active compounds read low 1 | locus YJR066W, strain TOR1 (second series), active compounds read low 0.884 | locus YJR066W, strain TOR1, active compounds read low 0.684 | locus YKL048C, strain ELM1, active compounds read low 0.937 | locus YKL101W, strain HSL1, active compounds read low 0.852 | locus YKL193C, strain SDS22, active compounds read low 0.997 | locus YKL203C, strain TOR2, active compounds read low 0.876 | locus YLR113W, strain HOG1, active compounds read low 0.884 | locus YLR133W, strain CKI1, active compounds read low 0.896 | locus YLR403W, strain SFP1, active compounds read low 0.763 | locus YML070W, strain DAK1, active compounds read low 0.726 | locus YMR001C, strain CDC5, active compounds read low 1.01 | locus YMR205C, strain PFK2 (second series), active compounds read low 0.805 | locus YMR277W, strain FCP1, active compounds read low 1 | locus YNL006W, strain LST8, active compounds read low 1 | locus YNL020C, strain ARK1, active compounds read low 0.829 | locus YNL161W, strain CBK1, active compounds read low 1 | locus YNL183C, strain NPR1, active compounds read low 0.81 | locus YNL207W, strain RIO2, active compounds read low 1 | locus YNL222W, strain SSU72, active compounds read low 0.999 | locus YNL307C, strain MCK1 (second series), active compounds read low 0.784 | locus YOL078W, strain AVO1, active compounds read low 0.997 | locus YOL136C, strain PFK27, active compounds read low 0.701 | locus YOR061W, strain CKA2, active compounds read low 0.737 | locus YOR119C, strain RIO1, active compounds read low 0.785 | locus YOR329C, strain SCD5, active compounds read low 1.01 | locus YPL031C, strain PHO85, active compounds read low 0.697 | locus YPL153C, strain RAD53, active compounds read low 0.777 | locus YPL204W, strain HRR25, active compounds read low 0.852 | locus YPL209C, strain IPL1, active compounds read low 1.01 | locus YPR025C, strain CCL1, active compounds read low 0.997 | locus YPR106W, strain ISR1, active compounds read low 1.01 | locus YPR111W, strain DBF20, active compounds read low 1 | strain NNK1, active compounds read low 1.03 | strain TSCII, active compounds read low 1.02
active: locus YFR019W, strain FAB1, active compounds read low 0.689 | [2] 0.667 | locus YKL067W, strain YNK1, active compounds read low 0.684 | locus YOR231W, strain MKK1, active compounds read low 0.549 | locus YPL256C, strain CLN2, active compounds read low 0.776
